Measured values taken from PubChem BioAssay AID504334 (NMMLSC, 2011).
“And” between values parts separate entries of the source, which are not always exact repeats. Identical values can stand only once.

Experiment: AGP1-GFP expression modulators, hit retest, confirmation, cell-based, flow cytometry, S. cerevisiae, cherry pick set 3 (AID 504334);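 note: median GFP fluorescence per well by flow cytometry over the all cells gate; ratio of sample to mean DMSO control signal so DMSO = 100% not 0%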
Settings: S. cerevisiae AGP1-GFP strain, 3 h, at 10 µM, hits give high values;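 active = response relative to DMSO over 150%; inconclusive = yeast strain with under 70 recorded events; inactive = the rest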

Percent response vs DMSO, inactive:
NC(=O)c1ccnc2c(O)cccc12 100%
Cc1cc(C)c(NC(=O)CC(=O)c2ccccc2)c(Cl)c1 99.4%
O=C(O)c1ccc(C=NNC(=O)c2cccc3ccccc23)cc1 107%
CC(=O)Nn1cnc2c(c1=O)C1(CCCCC1)Cc1ccccc1-2 104%
COCCCNc1nc(N)c([N+](=O)[O-])c(Nc2cc(OC)ccc2OC)n1 100%
Cn1c(=O)c2c(n3cnnc13)-c1ccccc1CC21CCCC1 104%
COc1ccccc1Nc1nc(NCC(C)C)nc(N)c1[N+](=O)[O-] 101%
CCN(CC)C(=O)Oc1ccnc2cc(Cl)ccc12 108%
COc1cccc(N/C(C)=C/C(=O)c2ccc(Br)cc2)c1 101%
CCCCC(=O)NCCc1cc2c(OC)ccc(OC)c2[nH]c1=O 98.8%
Oc1c(I)cc(Cl)c2cccnc12 100%
Oc1ccc(Cl)c2cccnc12 109%
Cc1ccc(NN2C(=O)C=C(c3ccccc3)C2=O)cc1 92.8%
Cc1cn2c(N)c(C=C3C=C(Cl)C(=O)C(Cl)=C3)c(=O)nc2s1 101%
COC(=O)COc1c(Cl)cc(Cl)c2ccc(C)nc12 105%
C=CCNc1nc(N)c([N+](=O)[O-])c(Nc2cccc(Cl)c2)n1 92.1%
CNc1nc(N)c([N+](=O)[O-])c(Nc2ccccc2OC)n1 89.8%
Cc1nc2c(O)cccc2cc1CO 99.1%
C=CCNc1ncnc2ccccc12 102%
COCCNc1nc(N)c([N+](=O)[O-])c(Nc2ccc(F)cc2)n1 101%
COc1ccc(NC(=O)O/N=C2/CCCc3ccc(OC)cc32)cc1 95.8%
Oc1c(Br)cc(Br)c2cccnc12 109%
O=C(Nc1ccccc1)O/N=C1\CCCCC1c1ccc([N+](=O)[O-])cc1[N+](=O)[O-] (centres undefined) 102%
Cc1cccc(C)c1Nc1ncnc(N)c1[N+](=O)[O-] 102%
CCC(C)Nc1nc(N)c([N+](=O)[O-])c(Nc2ccccc2OC)n1 (centres undefined) 104%
COc1cccc2c(=O)c(C(=O)O)c[nH]c12 94.1%
COC(=O)c1cc(=O)c2cccc(OC)c2[nH]1 99.4%
Nc1cccc2c1C(=O)c1ccc(Cl)cc1C2=O 102%
C/C(=N\NC(=O)c1ccccc1)c1ccccc1F 105%
Nn1cnc2c(c1=O)C1(CCCCC1)Cc1ccccc1-2 94.1%
COc1ccccc1-c1cc(C(F)(F)F)nc(S(=O)(=O)CCCC(=O)NC(C)C)n1 104% and 99.8%
CCc1sc(C(=O)Nc2nc(-c3ccccn3)cs2)cc1C 111%
Cn1c(NCCO)nc2c(c1=O)C1(CCCCC1)Cc1ccccc1-2 104%
CC(=O)NC(C)c1cc(Cl)c2cccnc2c1O (centres undefined) 102%
C[n+]1cccc2cccc([O-])c21 98.8%
OCCNc1ncnc2ccc(Br)cc12 101%
Nc1c(C(=O)O)ccc2c1C(=O)c1ccccc1C2=O 114%
COc1cccc2c(Cl)c(CCCl)c(C)nc12 99.8%
C=CCNc1ncnc2ccc(Br)cc12 101%
